What all share (assay): NCI-60 one-dose screen, 48 h (100 = growth as untreated, 0 = no growth, -100 = all killed)
Common to all, as to conditions: 10 µM unless noted

The subject of assay [1] is SR leukemia.
In assay [2] the test system is RPMI-8226 leukemia.
Assay [3] deals with OVCAR-8 ovarian.
For assay [4], the system named is OVCAR-5 ovarian.
Assay [5] deals with OVCAR-4 ovarian.
Assay [6] deals with SK-OV-3 ovarian.
Assay [7] has as its system IGROV1 ovarian.
For assay [8], the system named is OVCAR-3 ovarian.
For assay [9], the system named is HS 578T breast.
In assay [10] the test system is NCI/ADR-RES ovarian.

The values below come from PubChem BioAssay (NCI).

The panel holds about 83,000 compounds, 20% with a hit somewhere; the sample as a whole holds those more often.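 Single-concentration screen, 48 h exposure, 96-well plates. Endpoint: percent growth. Below 10 = active.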 Values without a mark were called inactive. The source made the active and inactive calls.

For the compound `COc1ccc2nc(N/N=C(\C)c3ccccn3)cc(C)c2c1`, the growth in [1] was -40.9% (active); in [2], -25.1% (active); in [3], 0.111% (active); in assay [4] it was 20%; in [5], 14.8%; in assay [6] it was 15.8%. In addition, the growth was -44.1% (active) in assay [7], -78.5% (active) in assay [8], 6.09% (active) in [9] and 12.4% in assay [10].
Consider `CCN1CCN(c2nc(NNC(=O)Cc3ccccc3)nc(N3CCN(C(c4ccccc4)c4ccccc4)CC3)n2)CC1`, for which the growth in assay [1] is -22.3% (active); in [2], 36.6%; in assay [3], 64.4%; in assay [4], 102%; in assay [5] it was 86.6%; in assay [6] it was 114%. Further, the growth is 64.1% in assay [7], 46.2% in [8], 96.1% in assay [9] and 90.4% in assay [10].
With `CCc1nn2c(-c3ccc(Cl)cc3C)c(-c3cc(OC)c(OC)c(OC)c3)nc2s1`, the growth in [1] was 48.3%; in assay [2] it was 63.8%; in [3], 103%; in assay [4], 92.9%; in assay [5] it was 54%; in assay [6], 94.5%. Moreover, the growth in [7] was 73.1%; in [8], 72.6%; in [9] it was 48.5%; in assay [10], 78.3%.
Take `CC(=O)c1nn(-c2ccccc2)c(=Nc2ccccc2)cc1C`: the growth in assay [1] is 99.3%; in assay [2], 100%; in assay [3], 96.7%; in [4] it was 90.5%; in assay [5], 96.9%; in [6], 108%. Further, the growth in assay [7] is 106%; in assay [8], 113%; in assay [9], 114%; in assay [10], 100%.
`CC1(C)CC2(C)CC(=O)C1C(C(=O)O)C2C(=O)O` (stereo not given): the growth in assay [1] is 90%; in assay [2], 106%; in assay [3] it was 102%; in [4], 98.3%; in [5] it was 109%; in assay [6], 101%. The growth was 109% in assay [7], 105% in [8], 102% in assay [9] and 113% in assay [10].
`CCCCCc1c(C)[nH]c(/C=C2\N=C(c3ccc[nH]3)C=C2Oc2ccccc2)c1C`: the growth in assay [1] was 8.8% [100 µM] (active); in [2], -31.5% [100 µM] (active); in assay [3] it was -90.2% [100 µM] (active); in [4] it was -99.8% [100 µM] (active); in assay [5], -74.7% [100 µM] (active); in assay [6], -54.7% [100 µM] (active). Moreover, the growth in assay [7] was -31.6% [100 µM] (active); in assay [8] it was -93.4% [100 µM] (active); in [9], -7.4% [100 µM] (active); in [10], -77.1% [100 µM] (active).
For `NC(=O)c1cc(Cl)ccc1NC(=O)c1ccccc1-c1ccccc1`, the growth in assay [1] was 5.82% (active); in assay [2] it was 19%; in assay [3] it was 32%; in assay [4] it was 54.4%; in [5], 48.3%; in assay [6], 33.1%. Further, the growth is 30% in assay [7], -30.7% (active) in assay [8], 33.8% in assay [9] and 20.7% in [10].
As to `COc1ccc(C2=NN(C(C)=O)C(c3c(C)nn(-c4ccccc4)c3N3CCOCC3)C2)cc1` (stereo not given), the growth in assay [1] is 90.5%; in assay [2] it was 97.9%; in assay [3], 94.4%; in [4], 97.6%; in assay [5], 89.5%; in assay [6], 80.4%. In addition, the growth in [7] is 103%; in assay [8], 104%; in assay [9] it was 96.7%; in assay [10] it was 94.7%.
`COP(=O)(OC)C(c1ccc(O)cc1)(c1ccc(O)cc1)c1ccc(O)cc1`: the growth was 93.4% in [1]; 99.3% in assay [2]; 97.2% in assay [3]; 124% in [4]; 99.3% in [5]; 122% in [6]. The growth is 11.3% in assay [7], 81.3% in assay [8], 98.8% in [9] and 92.3% in assay [10].
On to `COc1ccc(NC(=O)c2ccccc2-c2ccccc2)c(C(N)=O)c1`, for which the growth in assay [1] is 8.17% (active); in assay [2], 38.2%; in assay [3], 58.8%; in assay [4], 88.3%; in assay [5], 49.5%; in [6], 32.3%. Besides, the growth in assay [7] is 52.1%; in assay [8], -22.4% (active); in assay [9], 38.9%; in assay [10], 26.9%.
As for `Cc1n(Cc2ccc3ccccc3c2)c2ccccc2[n+]1Cc1ccc2ccccc2c1`, the growth was -35.5% (active) in assay [1]; -57.7% (active) in [2]; -31.1% (active) in assay [3]; -46.4% (active) in assay [4]; -7.76% (active) in [5]; -18.4% (active) in assay [6]. Also, the growth in [7] was -61.8% (active); in assay [8] it was -78.1% (active); in assay [9] it was -0.489% (active); in [10] it was 82.4%.
For the compound `N#CSCC1CC(O)(c2ccccc2)C(c2ccccc2)C(c2ccc(Cl)cc2)O1` (stereo not given), the growth in assay [1] was -16% (active); in assay [2], -4.14% (active); in assay [3], -86.1% (active); in assay [4], 0.178% (active); in [5] it was -32.7% (active); in [6] it was 49.5%. The growth in [7] is -30.7% (active); in assay [8] it was -100% (active); in assay [9], -32.3% (active); in assay [10] it was -71.5% (active).
`N#Cc1c(-c2ccccc2)cc(-c2ccccc2)n(CCCC(=O)O)c1=O`: the growth in assay [1] was 91.8%; in [2] it was 103%; in assay [3], 51.3%; in assay [4], 104%; in assay [5], 102%; in [6], 105%. For the same compound, the growth in [7] was 99.4%; in assay [8], 112%; in assay [9], 107%; in [10], 99.8%.
